Bioassay records deposited in PubChem BioAssay by The Scripps Research Institute Molecular Screening Center.
Shown are actives, neighbours in structure and some others; about 3.5% of the full set was active somewhere.
FBW7 activator – FBW7 E3 ligase activators, primary screen, biochemical, AlphaScreen, human | F-box/WD repeat-containing protein 7 (Homo sapiens), Q969H0 | AlphaScreen FBW7–phospho-cyclin E peptide binding, activator screen | normalized activity (activation), % at 26.1 µM | actives 0.13% (n = 650,000); in the data active means normalized activity above about 1.9%;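 further: purified mutant Fbw7 with reduced substrate affinity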
GPR151 ag – activators of human GPR151, primary screen, cell-based, PathHunter beta-arrestin, luminescence; actives 1% (n = 650,000); PathHunter beta-arrestin GPR151 cells; G-protein coupled receptor 151 (Homo sapiens), Q8TDV0; AID 1508602, 2020; activation, % at 11.2 µM; in the data active means activation above about 4.9%;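 further: 0% = median of compound wells and 100% = cells with positive control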
TEAD-YAP inh – TEAD-YAP interaction inhibition, primary screen, TEAD-YAP interaction inhibitor project, luminescence, HEK-TIYL cells. TEAD-Gal4/YAP UAS-luciferase luminescence. actives 1.4% (n = 640,000). AID 1259422, 2018. inhibition, % at 9.12 µM; in the data active means inhibition above about 32%;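 further: 0% = median of test compound wells and 100% = reference inhibitor wells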
MITF primary – MITF inhibitors, primary screen, biochemical, AlphaScreen, human | AID 1259374, 2018 | AlphaScreen MITF homodimerization, bead proximity signal | actives 0.91% (n = 650,000) | Microphthalmia-associated transcription factor (Homo sapiens), O75030 | inhibition, % at 2.6 µM; in the data active means inhibition above about 50%;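 further: 0% = vehicle wells with protein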
Target sequence (O75030 whole entry, looked up): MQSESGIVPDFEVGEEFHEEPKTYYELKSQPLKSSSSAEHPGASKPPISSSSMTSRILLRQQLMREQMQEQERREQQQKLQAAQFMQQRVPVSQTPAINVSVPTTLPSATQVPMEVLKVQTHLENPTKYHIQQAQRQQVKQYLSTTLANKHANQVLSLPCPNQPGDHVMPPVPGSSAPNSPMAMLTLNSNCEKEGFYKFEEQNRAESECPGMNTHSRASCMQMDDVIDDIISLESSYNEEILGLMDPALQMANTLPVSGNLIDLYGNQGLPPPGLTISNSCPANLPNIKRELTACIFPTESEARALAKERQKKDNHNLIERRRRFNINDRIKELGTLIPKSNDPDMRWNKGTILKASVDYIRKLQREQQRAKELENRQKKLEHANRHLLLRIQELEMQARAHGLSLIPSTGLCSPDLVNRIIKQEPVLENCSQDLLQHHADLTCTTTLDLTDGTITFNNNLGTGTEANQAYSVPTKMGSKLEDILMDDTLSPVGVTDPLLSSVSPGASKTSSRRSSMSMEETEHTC
MITF inh conf – MITF inhibitors, retest of hits, confirmation, biochemical, AlphaScreen, triplicate. shares compounds with MITF primary. AlphaScreen MITF homodimerization, biotin/His-MITF beads. inhibition, % at 2.6 µM. actives 16% (n = 4,700);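 active means inhibition above a cutoff derived from the DMSO control wells, cut at about 28% in these data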;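 further: 0% = MITF dimer wells with DMSO only; inhibitors lower the bead chemiluminescence by keeping MITF from dimerizing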
AlphaScreen DR – AlphaScreen optical interference compounds, dose response, counter-screen, biochemical, HTS; shares compounds with MITF primary; AlphaScreen optical interference counterscreen, cell-free; IC50, µM; actives 6% (n = 480); call rule not given here
AS interf ctr – AlphaScreen optical interference compounds, counter-screen for MITF inhibitor project, biochemical, triplicate; LysRS AlphaScreen counterscreen, signal interference; actives 7.6% (n = 4,700); AID 1259376, 2018; inhibition, % at 2.6 µM; shares compounds with MITF primary;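 active means inhibition above a cutoff derived from the DMSO control wells, cut at about 30% in these data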
* = called active by the depositor.

For O=C1/C(=C/c2ccccc2)SC(=S)N1N1C(=O)c2ccccc2C1=O the results were FBW7 activator -0.1, GPR151 ag -0.8, TEAD-YAP inh 0.9 and MITF primary -8.7.
`CS(=O)(=O)N1CCN(c2ccc([N+](=O)[O-])c(N3CCN(Cc4ccccc4)CC3)c2)CC1` gave FBW7 activator 0.0, GPR151 ag 0.4, TEAD-YAP inh 9.8, MITF primary 83.3*, MITF inh conf -5.4 and AS interf ctr -2.9.
CC(=O)Nc1cnn(-c2ccc(C(=O)N3CCCCC3c3nc4ccccc4[nH]3)cc2)c1 (stereo not given) was read as FBW7 activator -0.2, GPR151 ag -0.3, TEAD-YAP inh 2.0 and MITF primary 1.0.
`COc1ccc(C2C(C(=O)/C=C/c3ccco3)=C(O)C(=O)N2CCCN2CCOCC2)cc1` (stereo not given) gave FBW7 activator 0.0, GPR151 ag -0.5, TEAD-YAP inh 2.6 and MITF primary 1.6.
Screening CCCNc1nc(Nc2cc(OC)c(OC)c(OC)c2)nc2c1ncn2-c1ccsc1 returned FBW7 activator -0.2, GPR151 ag 0.3, TEAD-YAP inh 23.1 and MITF primary -5.5.
Cc1cc(OCCN2CCOCC2)ccc1[N+](=O)[O-] was read as FBW7 activator 0.6, GPR151 ag -2.7, TEAD-YAP inh -21.9, MITF primary 60.4*, MITF inh conf 8.5 and AS interf ctr 13.6.
`COc1ccc(C(CNCC(=O)Nc2ccccc2-c2ccccc2)N2CCOCC2)cc1` (stereo not given) gave FBW7 activator -0.2, GPR151 ag -1.4, TEAD-YAP inh 4.8, MITF primary 82.6*, MITF inh conf -15.0 and AS interf ctr -1.1.
`c1cc(-c2cncc(N3CCOCC3)c2)nc(Nc2ccc(-n3cncn3)cc2)n1` gave FBW7 activator 0.7, GPR151 ag -1.7, TEAD-YAP inh 7.8 and MITF primary 15.9.
Screening CC(=O)Nc1ccc(CSc2ccccc2)cc1C returned FBW7 activator 0.0, GPR151 ag -0.7, TEAD-YAP inh -53.7 and MITF primary 3.7.
For COc1ccc(OC)c(CN2CCN(Cc3cccc(Br)c3)CC2)c1 the results were FBW7 activator -0.2, GPR151 ag -0.4, TEAD-YAP inh 0.4, MITF primary 59.0*, MITF inh conf 17.7 and AS interf ctr 17.5.
CCOC(=O)N1CCN(C(=O)c2cn(-c3ccc(F)cc3F)c(=O)c3ccccc23)CC1 was read as FBW7 activator 0.0, GPR151 ag -0.5, TEAD-YAP inh 3.5 and MITF primary -12.5.
For O=C(CCCn1c(SCc2nc3ccccc3[nH]2)nc2ccsc2c1=O)NCCc1ccccc1 the results were FBW7 activator 0.1, GPR151 ag -1.4, TEAD-YAP inh -6.1 and MITF primary 2.6.
O=C(CNCc1cccnc1)N(c1ccccc1)c1ccccc1 was read as FBW7 activator -0.1, GPR151 ag 0.7, TEAD-YAP inh -5.4, MITF primary 94.9*, MITF inh conf 7.9 and AS interf ctr 16.7.
Screening O=C(CNCc1ccccc1F)Nc1ccccc1N1CCOCC1 returned FBW7 activator 0.2, GPR151 ag -0.7, TEAD-YAP inh -12.5, MITF primary 74.0*, MITF inh conf 11.7 and AS interf ctr 20.6.
COc1cc(CNn2c(C)nnc2SCc2ccc(F)cc2)ccc1OCC(N)=O was read as FBW7 activator 0.0, GPR151 ag 1.0, TEAD-YAP inh 6.7 and MITF primary 16.6.
`c1ccc(CN2CCC(N3CCN(C4CCN(Cc5ccccc5)CC4)CC3)CC2)cc1` gave FBW7 activator -0.1, GPR151 ag -0.1, TEAD-YAP inh 16.3 and MITF primary 21.4.
Screening O=C(O)CCCCC1SCC2NC(=O)NC21 (stereo not given) returned FBW7 activator -0.4, GPR151 ag -0.7, TEAD-YAP inh -1.8, MITF primary 122.2*, MITF inh conf 124.4* and AS interf ctr 100.6*.
COCCn1nnnc1C(c1ccc(Cl)cc1)N1CCSCC1 (stereo not given) was read as FBW7 activator 0.2, GPR151 ag -0.5, TEAD-YAP inh -8.7, MITF primary 66.3*, MITF inh conf 10.4 and AS interf ctr 11.7.
COC(=O)C1=C(C)N(C)C(=S)NC1c1ccc(OCc2ccccc2)c(OC)c1 (stereo not given) was read as FBW7 activator 0.1, GPR151 ag 2.3, TEAD-YAP inh -8.8 and MITF primary -4.4.
For CCCN1CCC(N2CCN(S(=O)(=O)c3ccccc3[N+](=O)[O-])CC2)CC1 the results were FBW7 activator -0.4, GPR151 ag -1.6, TEAD-YAP inh 2.7, MITF primary 84.4*, MITF inh conf 12.0 and AS interf ctr 12.0.
For C=CCc1cc(Cl)ccc1OCCCN1CCOCC1 the results were FBW7 activator -0.1, GPR151 ag 3.8, TEAD-YAP inh 10.9, MITF primary 71.0*, MITF inh conf -1.1 and AS interf ctr 6.9.
CC(C(=O)c1ccc(-c2ccccc2)cc1)[n+]1ccccc1 (stereo not given) was read as FBW7 activator -0.2, GPR151 ag 0.3, TEAD-YAP inh 17.9 and MITF primary -9.8.
COC(=O)c1ccc(CN2CCN(CC(=O)c3ccco3)CC2)cc1 was read as FBW7 activator -0.5, GPR151 ag -1.9, TEAD-YAP inh 1.3, MITF primary 69.5*, MITF inh conf 5.1 and AS interf ctr 18.7.
Cc1ccccc1CN1CCN(Cc2ccncc2)CC1 was read as FBW7 activator -0.1, GPR151 ag 1.4, TEAD-YAP inh -6.6, MITF primary 60.0*, MITF inh conf -14.6 and AS interf ctr -0.2.
`Cc1nc(NCc2c(C)nn(C)c2Cl)sc1-c1ccn(C2CCOC2)n1` (stereo not given) gave FBW7 activator -0.1, GPR151 ag 1.8, TEAD-YAP inh 3.2, MITF primary 53.9*, MITF inh conf 3.6 and AS interf ctr -2.9.
`COc1ccc(OC)c(CN2CCN(Cc3ccccc3Cl)CC2)c1` gave FBW7 activator -0.2, GPR151 ag -1.1, TEAD-YAP inh -1.6, MITF primary 76.5*, MITF inh conf 13.6 and AS interf ctr 16.0.
Screening Cc1nnc2sc(SCc3ccc([N+](=O)[O-])cc3)nn2c1=O returned FBW7 activator 0.0, GPR151 ag 0.4, TEAD-YAP inh 0.8 and MITF primary -4.8.
COc1cc(C(C)=O)ccc1OCCN1CCN(Cc2ccccc2)CC1 was read as FBW7 activator 0.7, GPR151 ag -0.6, TEAD-YAP inh 10.5, MITF primary 62.4*, MITF inh conf 6.0 and AS interf ctr 10.2.
`S=c1[nH]nc(-c2ccco2)n1/N=C/C=C/c1ccco1` gave FBW7 activator -1.0, GPR151 ag -0.8, TEAD-YAP inh -7.6, MITF primary 73.4*, MITF inh conf 32.8*, AlphaScreen DR >6.48 and AS interf ctr 1.8.
